Screening data as filed in PubChem.
PK Bst – alters activity of Bacillus stearothermophilus pyruvate kinase; purified pyruvate kinase, luminescence ATP production; ribose 5-phosphate activator present at AC10; Potency, µM; 51,000 tested, 1.2% active; in the data active means potency below about 11 µM; inconclusive means mostly about 12 µM to 25 µM;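 the screen sought inhibitors and activators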;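 further: scaled between full activation by ribose 5 phosphate and full inhibition by luteolin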
Luciferase inh – inhibitors of firefly luciferase; P08659; purified firefly luciferase, luminescence, 8 min; Potency, µM (doses to about 57.1 µM), without a hit: at the highest dose activity change, negative = inhibition, actives largely listed as inhibitors; 72,000 tested, 2.2% active; AID 411; active means well fitted inhibition curve with a large enough effect; inconclusive means small, poorly fitted or top-dose-only effect; further: nearly all actives have a fitted effect of over 40% in size
Target sequence (P08659 whole entry, looked up): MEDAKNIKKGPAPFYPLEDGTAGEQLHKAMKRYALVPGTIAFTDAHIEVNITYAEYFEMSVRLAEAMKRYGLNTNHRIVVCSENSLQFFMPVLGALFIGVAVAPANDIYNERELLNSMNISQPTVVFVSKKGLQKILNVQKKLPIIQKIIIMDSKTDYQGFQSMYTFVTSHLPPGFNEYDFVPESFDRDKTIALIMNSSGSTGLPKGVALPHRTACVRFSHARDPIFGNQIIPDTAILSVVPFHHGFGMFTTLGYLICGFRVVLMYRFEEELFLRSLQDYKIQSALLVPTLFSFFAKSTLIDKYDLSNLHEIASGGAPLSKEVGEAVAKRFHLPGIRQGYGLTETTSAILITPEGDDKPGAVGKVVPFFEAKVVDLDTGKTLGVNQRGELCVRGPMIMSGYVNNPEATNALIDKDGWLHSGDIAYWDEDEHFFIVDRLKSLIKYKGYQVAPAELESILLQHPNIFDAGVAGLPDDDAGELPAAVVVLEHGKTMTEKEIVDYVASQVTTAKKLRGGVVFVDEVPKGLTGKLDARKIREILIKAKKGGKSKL
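Here, luciferase activity is measured as luminescence following an 8 min room-temperature reaction at 10 uM ATP, pH 7.2. Every library sample is titrated.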
Starred values were filed as active, the others as inactive; i = inactive; ? = inconclusive; . = no result given; [ ] = another dose, or the depositor's remark. Only some compounds are listed: those with a hit (about 2.5% of all), similar ones and a draw of the others. Unless noted, on the % scale 0 is the no-effect control and ±100 the full control effect; potency means the concentration at half of the fitted maximal effect.

SMILES	PK Bst	Luciferase inh
COc1ccc(NC(=O)N2CCn3c2nc2ccccc23)cc1	5.6*	-4%
COc1cccc2sc(N3CCN(c4nc5ccccc5s4)CC3)nc12	>57	1%
[O-][n+]1onc2c1CCc1nnc(-c3ccccc3)cc1-2	>57	2%
CCOC(=O)C1C2C=CC3(CN(Cc4ccco4)C(=O)C13)O2 (centres undefined)	>57	3%
c1ccc(-c2nc(N3CCCCCC3)nc(-n3ccnc3)n2)cc1	>57	3%
Cc1nc2nc(-c3ccccc3)cc(=O)n2[nH]1	.	25µM*
Cc1nc2ccccc2c(=O)n1/N=C/c1ccncc1	.	0%
CC(=O)Nc1ccc(S(=O)(=O)N2CCN(C(=O)N3CCOCC3)CC2)cc1	3.2*	0%
Cc1ccc(C)c(N2CCN(C(=O)C3CCCN(S(=O)(=O)c4cnc[nH]4)C3)CC2)c1 (centres undefined)	.	0%
COc1ccc(/C=N/n2c(N)nc3ccccc32)cc1OC	8.4*	6.3µM*
c1ccc(-c2noc(C34CC5CC(CC(C5)C3)C4)n2)nc1	.	16µM*
COc1ccc(N(CC(O)CN2CCCCC2)S(=O)(=O)c2ccc(C)cc2)cc1 (centres undefined)	>57	3%
c1ccc(-c2nn3c(Cn4nnc5ccccc54)nnc3s2)cc1	>57	-1%
CCNc1ncc2nc(-c3cccs3)c(=O)n(C[C@H]3CCCO3)c2n1	.	0%[11.4 µM]
COc1ccc(OC)c2[nH]c(=O)c(CCNS(=O)(=O)c3ccc(Cl)cc3)cc12	4.3*	-2%
COc1ccc(OC)c(-c2cc(C(=O)N3CCN(c4ncccn4)CC3)c3ccccc3n2)c1	>57	0%
C=CCn1c(=N)c(C(=O)OCC)cc2c(=O)n3cc(C)ccc3nc21	.	-5%
O=C(Nc1ccccn1)c1cccnc1	>57	-2%
CCC(=O)Nc1ccc2c(c1)nc1n2CCSC1	>57	-7%
O=C(Cn1nnc(-c2ccccc2)n1)NCc1cccs1	>57	1%
Cc1ccc(C(=O)n2cnnc2N)cc1C	>57	2%
O=C(OCc1nnc(-c2ccc(Cl)cc2)o1)c1ccc(=O)n(Cc2ccccc2)n1	9.8*	-1%
CC(=O)c1cccc(NC(=O)c2cc3ccccn3n2)c1	.	3.2µM*
CCNc1nc(CC)nc2c1oc1ccccc12	5*	-3%
Cc1nc2sc3c(c2c(=O)n1/N=C/c1ccco1)CCCC3	>57	2%
SMILES	PK Bst	Luciferase inh
CCOC(=O)c1[nH]c2cc3c(cc2c1NC(=O)CN1CC(C)CC(C)C1)OCO3 (centres undefined)	3.5*	-1%[25.5 µM]
CCn1c2ccccc2c2nnc(SCc3ccc(C(=O)OC)o3)nc21	>57	-1%
Cc1cccc(/C=C\c2ccccc2)n1	.	7.9µM*
Cc1ccccc1-c1nc2cc(N)ccc2o1	?	13µM*
CCCOC(=O)CSc1nnc(-c2ccc(Cl)cc2Cl)o1	>57	-8%
CCOC(=O)c1sc(NC(=O)c2ccc(C)o2)nc1C	.	13µM*
Cc1nn(Cc2ccc(C(=O)Nc3nccs3)cc2)c(C)c1Cl	3.1*	-1%
O=C(COC(=O)c1cccnc1)c1ccc(Cl)cc1	.	16µM*
CC(Oc1ccc(Cl)cc1)C(=O)Nc1nccs1 (centres undefined)	.	-1%
CCCC(=O)Nc1cccc(-c2nc3ccccc3o2)c1	>57	-4%
O=C(c1cnccn1)N1CCC2(CC1)CCN(c1ccccn1)CC2	.	1%[11.4 µM]
Cc1ccc2nc(NC(=O)CN3CCOCC3)sc2c1	>57	-3%
CCc1ccc(-c2nc(CSCC(=O)NCCCN3CCCC3=O)c(C)o2)cc1	.	-14%
c1ccc(-c2noc(-c3ccc4ccccc4c3)n2)nc1	0.16*	0.2µM*
CCOc1ccc2nc(N3CCC(C(=O)N4CCN(c5ncccn5)CC4)CC3)sc2c1	.	-19%
COc1cc(C(=O)Nc2cc(-c3nc4cc(C)ccc4o3)ccc2C)cc(OC)c1OC	.	1µM*
O=C(CCNc1ccc(F)c(Cl)c1)c1ccco1	.	-1%
COc1ccccc1-c1nc(-c2cccc(C)c2)no1	9.4*	13µM*
CCOc1ccc(NC(=O)c2ccccc2OC)cc1	i	3.2µM*
COC(=O)c1[nH]c2c(c1C)C(=O)CCC2	>57	-1%
COC(=O)C1CCN(C(=O)c2sc3nc(-c4ccccc4)cn3c2C)CC1	>57	-8%
COc1ccc(S(=O)(=O)N(C)CC(=O)N2CCC(C(N)=O)CC2)cc1	>57	-4%
O=C(OCc1nnc(-c2ccc(Cl)cc2)o1)c1ccncc1	i	-2%
O=C(c1ccccc1)n1c(=S)nc2ccccn21	2.2*	1.3µM*
CCOC(=O)C1CCN(C(=O)c2cc3cc4cc(OC)ccc4nc3o2)CC1	i	-5%
SMILES	PK Bst	Luciferase inh
CC(=O)c1c(O)cc(C)n(Nc2nc(C)cc(C)n2)c1=O	>57	2%
O=C(Nc1ccc(N2CCOCC2)c(Cl)c1)c1cccnc1	.	-17%
O=C(Cn1c(C2CC2)nc2ccccc2c1=O)Nc1ccc(Br)cc1	>57	-3%
O=C(Nc1ccc(CN2CCOCC2)cc1)c1cc2ccccn2n1	.	4µM*
CC(C)c1ccc2oc(-c3cc(N)ccc3O)nc2c1	.	0.5µM*
Fc1ccc(-c2nnc(NC3=NCCCCC3)o2)cc1	4.5*	2.5µM*
CCn1c(C)csc1=NC(=O)c1ccccc1	>57	-20%
CCOC(=O)Cc1c(C)nc(-c2ccccc2)[nH]c1=O	>57	-2%
CCNc1nc(N)c(C(=O)c2ccc(Cl)s2)s1	2.2*	?
N#C/C(C(N)=O)=c1/ccc2c(c1)N1C3=C(CCCC3)CC3CCCCC31N=2 (centres undefined)	.	16µM*
O=C(COc1ccccc1)Nc1nc2ccccc2[nH]1	.	20µM*
O=C(NCC1CCCO1)c1cccs1 (centres undefined)	.	0%
Nc1c(C(=O)Nc2ccc3c(c2)OCCO3)nnn1CCc1ccccc1	.	16µM*
CCOc1ccc(-c2noc(CCC(=O)NC)n2)cc1OCC	>57	-1%
C/C(N)=N\S(=O)(=O)c1ccc(Cl)cc1	>57	0%
CCOC(=O)N1CCN(C(=O)c2cc(-c3ccc(OCC)cc3)nc3ccccc23)CC1	1.1*	0.79µM*
COc1ccc(C)cc1NC(=O)CN(Cc1nnc(-c2ccc(Cl)cc2)o1)C1CCCC1	4.7*	-3%
COc1ccccc1C(=O)Nc1cccc(N(C)S(C)(=O)=O)c1	>57	-22%
COC(=O)c1ccc(NC(=O)COc2ccccc2OC)cc1	.	2%
Fc1ccc(Nc2nc(N3CCOCC3)c3ccccc3n2)cc1	.	-2%
CNc1oc(-c2ccc(OCc3ccccc3)cc2)nc1C#N	i	-1%
CCCCOc1cccc(C(=O)N(Cc2cccs2)C2CCS(=O)(=O)C2)c1 (centres undefined)	>57	3%
CCSc1nnc(C)n1-c1ccc(C(=O)O)cc1	6.6*	-1%
CC(n1cnnn1)C12CC3CC(CC(C3)C1)C2 (centres undefined)	>57	-3%
CCOC(=O)c1ccc(N)cc1	.	2%[25.5 µM]
COc1ccc(NC(=O)C2CCN(c3cc(-c4ccccc4)nc4ncnn34)CC2)cc1OC	.	-3%
CCC(c1ccccc1)c1nc(-c2ccccn2)no1 (centres undefined)	.	-3%
C=CCNc1oc(-c2ccc(OC)cc2)nc1C#N	.	-23%
CCOC(=O)Cc1cc(=O)n(-c2nc3ccccc3s2)[nH]1	>57	-5%
Cc1ccc(Cc2c(C)nc3c(C(=O)O)cnn3c2C)cc1	>57	-1%
